# Experimental data as given in PubChem BioAssay (NCI).
# Where “and” joins values, the source holds several entries; their conditions need not be identical. Equal values may be shown once. The panel holds about 83,000 compounds, 20% with a hit somewhere; the sample as a whole holds those more often.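 Each cell line was grown in a 96-well plate and treated with one concentration of compound for 48 hours. Values below 10 were considered active.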 Calls of active or inactive are those of the source.
# Test system: MDA-MB-468 breast
# Experiment: NCI-60 one-dose screen, 48 h (100 = growth as untreated, 0 = no growth, -100 = all killed)
# Settings: 10 µM unless noted
row,Compound,growth
1,CC1=CC[C@@H]2C(C)(C)[C@@H](O)CC[C@@]2(C)[C@@H]1COc1ccc2ccc(=O)oc2c1,42.8% (inactive)
2,COc1cc2oc(-c3cccc(C(=O)Nc4ccc(Br)cc4)c3)cc(=O)c2c(OC)c1OC,64.3% (inactive)
3,C[N+](C)(C)CCCCCCCCCC[N+](C)(C)C,79.6% (inactive)
4,CC(=O)Nc1ccc2c(c1)c(NC(C)=O)nn2C(=O)Nc1ccc(Cc2ccccc2)cc1,80.1% (inactive)
5,O=C1Nc2ccccc2Oc2ccc(S(=O)(=O)CC3CO3)cc21 (centres undefined),-5.7% (active)
6,NS(=O)(=O)c1ccc(CCn2c(SCC(=O)N/N=C/c3cccnc3)nc3ccccc3c2=O)cc1,92.9% (inactive)
7,O=C(O)/C=C\C(=O)Nc1cccc2ccccc12,92.2% (inactive) and 111% (inactive)
8,CC[C@H](Nc1nc(C)nc(N)c1C#N)c1nc2cccc(NCc3ccc(C(=O)NO)cc3)c2c(=O)n1-c1ccccc1,-37.1% (active)
9,CCOC(=O)c1cn2ncnc(Oc3ccc(NC(=O)NC4CC4)c(Cl)c3)c2c1C,90.1% (inactive)
10,CCOC(=O)c1cc(C)[nH]c(=O)c1C#N,97.3% (inactive)
11,O=C(Nc1ccc(Br)cc1)Nc1nc2ccc([N+](=O)[O-])cc2s1,-29% (active)
12,CN(C)c1ccc(C(Cc2ccc3ccccc3n2)Cc2ccc3ccccc3n2)cc1,32.6% (inactive) and 77% (inactive)
13,CCOC(=O)n1cc(-c2nonc2-c2cn(C)c3ncccc23)c2ccccc21,-8.56% (active)
14,O[C@H]1[C@H]2c3cc4c(cc3CN3CCC(=C[C@@H]1O)[C@H]23)OCO4,20.7% (inactive)
15,Cc1c2ccncc2c(C)c2c1c1ccccc1n2CCCCCC(=O)O,86.3% (inactive)
16,O=C(O)CSc1ccc(NCc2oc(CO)cc(=O)c2O)cc1,108% (inactive)
17,Cc1ncc(C(=O)Nc2ccc(CN3CCN(C)CC3)c(C(F)(F)F)c2)cc1C#Cc1cnc2cccnn12,7.08% (active)
18,C#CCN(C)CCCOc1ccc(NC(=O)CCCCCCC(=O)NO)cc1Cl,-0.749% (active)
19,FC(F)(F)c1cccc(Nc2ccccc2)c1,92.7% (inactive)
20,C#CCC(C(=O)OCC)C(=O)OCC,108% (inactive)

row,Compound,growth
1,CC(C)(C)CC1(C)NC(=O)NC1=O (centres undefined),96.1% (inactive)
2,CCNc1nc(C(F)(F)F)nc2c1sc(=S)n2-c1ccccc1,81.6% (inactive)
3,O=C(/C=C/Nc1ccc(S(=O)(=O)O)cc1)c1ccc(F)cc1,95.8% (inactive)
4,COc1ccc2c(c1)N(CCO)C1=C(C(=O)OC1)C2c1ccccc1 (centres undefined),-14.2% (active)
5,CO[C@H]1NC(=O)N(S(=O)(=O)c2ccc(Cl)cc2)[C@@H]1OC,110% (inactive)
6,COC1=C(OC)C(=O)C(SC/C=C(\C)CCCC(C)CCCC(C)CCCC(C)C)=CC1=O (centres undefined),42.6% (inactive)
7,COc1ccc(-c2nc(SCCC(C)C)nc(N/N=C\c3ccc(O)cc3)c2C#N)cc1,88.8% (inactive)
8,Oc1ccc(N=Cc2ccccc2)cc1,53.9% (inactive)
9,Oc1c(Cl)cc(Cl)c2ccc(Cn3cc(-c4ccc(C(F)(F)F)cc4)nn3)nc12,39.6% (inactive)
10,C=C1C(=O)O[C@H]2[C@H](O)[C@@H](C)CCC/C(C)=C/CC[C@@]3(C)O[C@@H]3C[C@@H]12,61.4% (inactive)
11,CC1(O)CCC(Nc2cc(-c3ccc(C(F)(F)F)cc3)c(C#N)c3nc4ccccc4n23)CC1 (centres undefined),86.8% (inactive)
12,COc1cccc2cc(-c3cc4ccccc4[nH]3)/c(=N/C(=S)Nc3ccc(C)cc3)oc12,81.6% (inactive)
13,O=C(CCN1CCCCC1)c1ccc(Cl)cc1,94.3% (inactive)
14,CN1CCN(Cc2ccc(NC(=O)c3ccc(C(C)(C)C)c(C#Cc4cnc5cccnn45)c3)cc2C(F)(F)F)CC1,-6.22% (active)
15,Cc1ccc2nc(NC(=O)CSC(=S)N3CCN(C)CC3)sc2c1,116% (inactive)
16,O=C(Cn1cc[n+](CC(=O)c2ccc(-c3ccccc3)cc2)c1)Nc1cccc2cccnc12,8.42% (active)
17,COc1ccc(Nc2ncnc3ccc(-c4cncc(NS(C)(=O)=O)c4)cc23)cc1Cl,-10.1% (active)
18,c1ccc(-c2n(Cc3ccc4ccccc4n3)cc[n+]2Cc2ccc3ccccc3c2)cc1,-33.5% (active)
19,COc1cc(-c2ccc(N=Nc3ccc4c(S(=O)(=O)O)ccc(N)c4c3O)c(OC)c2)ccc1N=Nc1ccc2c(S(=O)(=O)O)ccc(N)c2c1O,120% (inactive)
